Screens: PubChem BioAssay, National Center for Advancing Translational Sciences (NCATS)
Most compounds without a hit are left out; they make up all but 21% or so of the library.
Sm TGR block = blocks Schistosoma mansoni thioredoxin glutathione reductase; purified TGR, DTNB reduction, TNB absorbance 405 nm; Q962Y6; Potency, µM (doses to about 114 µM), usual class: inhibitors; AID 485364; hit rate 3% among 360,000; also: nearly all actives have a fitted effect of over 60% in size
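First, TGR (20 nM dispensed) and NADPH were mixed with compound. Second, a 15 min room-temperature incubation followed. Third, further NADPH and then DTNB were added to start the reaction. Finally, TNB absorbance was monitored kinetically.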
NS1 inh = influenza NS1 inhibition; hit rate 0.4% among 270,000; Potency, µM (doses to about 46.1 µM); calls by dose curve; also: actives are rising curves; nearly all actives have a fitted effect of over 50% in size
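A cell-based growth assay was used: compounds that relieve NS1-induced slow growth of budding yeast raise OD600. Assay medium was yeast nitrogen base with ammonium sulphate and -URA supplement, pH 6.0, with 2% galactose.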
Pf growth 48h = inhibits P. falciparum growth in the first generation, 48 h | P. falciparum luciferase growth in erythrocytes, 48 h | Potency, µM (doses to about 28.7 µM), usual class: inhibitors | hit rate 5.9% among 310,000
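Erythrocytes infected with P. falciparum carrying an integrated firefly luciferase reporter (2% hematocrit, 0.1% parasitemia final) were exposed to compounds in RPMI 1640 with 0.5% Albumax at 37 C, 5% CO2. Growth inhibition was scored as reduced luminescence.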
Pf growth 96h = inhibits malaria parasite growth, 96 h | P. falciparum luciferase reporter growth, 96 h | Potency, µM (series often up to 28.7 µM), actives largely listed as inhibitors | hit rate 6.9% among 320,000
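Readout is luminescence from an integrated firefly luciferase in P. falciparum. Red cells, 2% hematocrit and 0.05% parasitemia final, were cultured with compound through two parasite generations (96 hours) at 37 C, 5% CO2.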
Cycloheximide cs = counter-screen for Shiga toxin inhibitors: cycloheximide protein synthesis inhibition. cell reporter, cycloheximide protein synthesis inhibition counterscreen. max response, %. hit rate 12% among 300,000. AID 2314; in the data active = max response mostly above about 13%, no sharp cut-off; inactive = mostly below about 14%; also: read at 38.3 µM for the half of the compounds with a filed dose
Shiga inhibitor = Shiga toxin inhibition; Vero cells, Shiga toxin protein synthesis inhibition reporter; hit rate 9.2% among 290,000; inhibition, % at 38.7 µM; in the data active = inhibition mostly above about 28%, no sharp cut-off; inactive = mostly below about 43%
Numbers stand for hits; 0 = inactive; ? = inconclusive; - = no result shown. Unless noted, calls follow the shape of the dose curve; as a rule, active = well fitted curve in the direction sought with a large enough effect; inconclusive = small, poorly fitted or top-dose-only effect, or another doubt; inactive = no such curve, though single readings can be large; an effect the other way counts as inactive or inconclusive.

SMILES	Sm TGR block	NS1 inh	Pf growth 48h	Pf growth 96h	Cycloheximide cs	Shiga inhibitor
CCn1nc(C)c(/C=N\NC(=O)c2ccc3c(c2)OCO3)c1C	0	0	0	-	39	83
Cc1cccc(NC(=O)Cn2c(/C=C/c3ccccc3)nc3ccccc32)c1	0	0	0	?	28.4	111.2
N#Cc1nc(-c2cccs2)oc1N1CCN(c2ccccc2)CC1	0	?	0	0	0	0
N#Cc1ccccc1COC(=O)c1ccc(Br)o1	0	0	0	0	26	0
N#Cc1ccc(NC(=O)Nc2cccc(C#N)c2)cc1	0	0	12µM	6.6µM	0	0
CSc1ccc(C2CC(=O)Oc3c2c(=O)n(C)c2ccccc32)cc1 (centres undefined)	0	-	-	-	-	-
CCn1c(Cc2cccs2)nnc1SCC(=O)NC(C)(C)C	0	0	?	?	0	0
COc1cc2c(cc1NC(=O)C(C)OC(=O)c1ccc(S(=O)(=O)Nc3ccccc3Cl)cc1)oc1ccccc12 (centres undefined)	0	0	?	5.2µM	24	31
Cc1c(Cl)cccc1NS(=O)(=O)c1ccc2[nH]cc(C(=O)NC3CCCC3)c(=O)c2c1	0	-	-	-	-	-
CCCC(=O)Nc1ccc(Nc2ccccc2)cc1	0	0	0	0	23	35
COc1cc(Cl)c(C)cc1NC(=O)Cc1cccs1	0	0	0	0	0	0
COCc1cc(C)nc2sc(C(=O)Nc3ccc(OC)cc3)c(N)c12	0	0	0	?	28.6	0
O=C(Nc1ccc([N+](=O)[O-])cn1)c1ccc2c(c1)OCO2	0	-	0	0	31	68
CN(/N=C/c1ccncc1)c1cnc2ccccc2n1	0	-	0	?	47.9	75.3
CN(C)c1nc(N(C)C)nc(N2CC(=O)N(c3ccccc3)C2=N)n1	0	-	2.94µM	0	0	0
O=C(Nc1ccc(N=Nc2ccccc2)cc1)c1ccccc1Cl	0	0	0	0	27	73
Cc1ccc(C(=O)Nc2nc(=O)n(C(=O)C3CC3)s2)cc1	0	0	0	0	15.8	0
CCOc1ccc(NC(=O)Nc2ccc(Cc3ccncc3)cc2)cc1	0	0	?	?	0	0
CC(C)C(NS(=O)(=O)c1cccc2cccnc12)C(=O)Nc1ccc(OC(F)(F)F)cc1 (centres undefined)	0	-	-	-	-	-
CC1/C(=N/O)CC(c2ccccc2)N(C)C1c1ccccc1 (centres undefined)	0	0	13µM	?	0	0
Cc1c(Cl)cccc1NC(=O)CSC(N)=O	-	0	0	0	0	0
CC(C)/C=C1\CC/C(=C\c2ccc(N(C)C)cc2)C1=O	0	0	0	0	35.5	77.1
Cc1ccc(NC(=O)N2CCN(Cc3nc4ccc(C)cc4o3)CC2)cc1	0	-	-	-	-	-
O=C(Nc1ccc(F)cc1F)N1CCCN(c2ccc([N+](=O)[O-])cn2)CC1	0	0	?	?	0	0
O=C(NCc1ccoc1)c1ccc(NC(=O)c2ccccc2Cl)cc1	35µM	0	0	?	0	0
SMILES	Sm TGR block	NS1 inh	Pf growth 48h	Pf growth 96h	Cycloheximide cs	Shiga inhibitor
COc1cc(C(CC(=O)NCc2ccccc2Cl)N2Cc3ccccc3C2=O)cc(OC)c1OC (centres undefined)	0	-	-	-	-	-
CCn1nc(C)c(/C=N/NC(=O)c2ccc3c(c2)c(C)c(C)n3Cc2ccccc2)c1C	0	0	-	12µM	0	0
CC(=O)Nc1ccc2nc(CN3CCN(CC(C)C)C(CCO)C3)ccc2c1 (centres undefined)	?	0	0	0	0	0
COc1cc(CNc2ncnc3c2[nH]c2ccc(C)cc23)cc(OC)c1	0	0	?	?	0	0
S=c1nc2ccccc2c2nc(-c3ccccc3Cl)[nH]n12	0	0	1.47µM	1.65µM	0	0
CC(C)C(OC(=O)CN1C(=O)COc2ccccc21)C(=O)NC1CCCCC1 (centres undefined)	0	0	?	0	0	0
O=C(CCCCCN1C(=O)c2ccccc2C1=O)Nc1ccccc1	0	0	-	0	0	0
COc1cccc(CN(C)CC(=O)Nc2c(C)cccc2C(C)C)c1	0	0	0	?	0	0
COc1ccc(COc2cc(-c3cccc(OC)c3)nc3ccc(NC(=O)C(C)C)cc23)cc1	0	0	?	?	0	0
O=C(NC1CC2CCC(C1)N2Cc1nnnn1Cc1ccco1)NC12CC3CC(CC(C3)C1)C2 (centres undefined)	?	0	11.7µM	-	0	0
CCCC(=O)Nc1ccc(C(=O)n2ccc(C)n2)cc1	0	0	0	0	11	0
COc1ccccc1C(O)P(=O)(OC1CCCCC1)OC1CCCCC1 (centres undefined)	0	0	?	0	0	0
Nc1ccc2nc(-c3ccccc3)[nH]c2c1	0	0	0	-	36	126
O=C(NCCN1CCN(C(=O)c2ccc(F)cc2)CC1)c1ccc(F)cc1	0	0	0	11.7µM	0	0
CCCCN(CCCNc1ncnc2nc[nH]c12)c1ccccc1	0	0	?	12µM	0	0
CCN(C(=O)CCS(=O)(=O)c1cc(Br)cc2c1N(C(=O)C1CC1)CC2)c1cccc(C)c1	0	-	-	-	-	-
CC(=O)COc1c(-c2ccco2)oc2ccccc2c1=O	0	0	0	?	0	0
N#Cc1cccc(NC(=O)c2ccccc2C(=O)O)c1	0	0	0	0	0	0
CN(C)S(=O)(=O)c1ccc(Nc2ccc(O)c3c2C(=O)c2c([N+](=O)[O-])ccc(O)c2C3=O)cc1	-	0	-	-	-	-
CC(Oc1ccc2ccc(=O)oc2c1)C(=O)NC(Cc1c[nH]c2ccc(O)cc12)C(=O)O (centres undefined)	0	0	0	0	0	0
O=C(/C=C/c1cccs1)Nc1nc(-c2ccccc2)cs1	0	0	?	0	40.0	62.7
Cc1oc2c(CN3CCCC(C)C3)c(O)ccc2c(=O)c1-c1ccccc1 (centres undefined)	0	0	6.6µM	8.3µM	0	0
NC(=O)c1cc(-c2ccccc2)nc(N2CCCCCC2)n1	0	0	0	13µM	0	0
COCCNC(=O)c1c[nH]c2ccc(S(=O)(=O)Nc3ccc(F)cc3F)cc2c1=O	0	0	0	0	15.0	0
COc1cccc(CNC(=O)CCC2CCCN(C(=O)c3ccc(C)nc3)C2)c1 (centres undefined)	0	0	0	?	0	0
